# In the supplement of paper PMC12636033:
# ± gives the standard deviation of the averaged measurements. Whole data set: some 33,000 sequences, median “E-score (rank enrichment, -0.5 to 0.5)” near -0.0068, cut for the highest 2% near 0.24. The sample as a whole holds a higher share of the highest values than the screen did.
# Test system: muMax20 (Max(13-93) K31hArg/K57hArg, M65Nle)
# Experiment: PBM 8-mer E-score (E-score (rank enrichment, -0.5 to 0.5)); higher = stronger preferential binding
# Description: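 Protein binding microarray (universal PBM chip covering all 10-mers in fixed probe flanks) with chemically synthesized human Max(13-93) bHLH-LZ analogs (not full-length Max) bearing noncanonical residues (hArg, Tha, Aib, Nle at 65) and aromatic Cys staples. Read-out per 8-mer (and its reverse complement): E-score (rank-based enrichment, -0.5 to 0.5) and Z-score of median probe intensity.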
row,Sequence,PBM 8-mer E-score
1,ATTAAGCA,0.105 ± 0.11
2,AATGCGAT,0.019 ± 0.029
3,TAATAACA,0.124 ± 0.0069
4,GACATGGA,-0.0732 ± 0.1
5,ACGTGGTG,0.336 ± 0.015
6,AAACCCAA,0.265 ± 0.0051
7,AAGCTGAC,-0.16 ± 0.059
8,AGAATCGA,-0.018 ± 0.077
9,AATGGTAG,0.0638 ± 0.072
10,ATAACTAC,0.2058 ± 0.0013
11,AATAGGGA,0.142 ± 0.022
12,ACCCCCAA,-0.14 ± 0.0093
13,ATAGTAGA,0.253 ± 0.031
14,AACGTGGG,0.184 ± 0.14
15,TATGTTGA,0.238 ± 0.044
16,ATCACACG,0.157 ± 0.065
17,AGACATAT,0.29 ± 0.014
18,CATATAGG,0.147 ± 0.0067
19,CCATGTCG,-0.0015 ± 0.13
20,ACCACGCA,-0.00629 ± 0.023
21,ACAAAAAG,0.125 ± 0.074
22,ACCAATCT,-0.0171 ± 0.067

row,Sequence,PBM 8-mer E-score
1,ATATAAAG,0.189 ± 0.0027
2,GGATAATA,0.0335 ± 0.0051
3,CGAAACAG,-0.176 ± 0.0078
4,CTGTATTA,0.129 ± 0.013
5,GTGCATCA,0.145 ± 0.039
6,TCTCGACA,-0.0258 ± 0.011
7,CGGCGCGC,0.00798 ± 0.069
8,AAAGATGT,0.203 ± 0.0026
9,AACTGTAG,-0.00575 ± 0.073
10,ATATACAC,0.169 ± 0.004
11,AGACAATA,0.2983 ± 0.00038
12,GATCTTGA,0.101 ± 0.013
13,CATACCAG,0.0299 ± 0.094
14,ACTTTCTC,0.0328 ± 0.03
15,ACTTTCAT,0.0117 ± 0.13
16,ACGGGTAG,-0.226 ± 0.026
17,AAAACAAC,0.00369 ± 0.069
18,GAGATGTA,0.104 ± 0.017
19,CCTAGACA,-0.0468 ± 0.14
20,CCCTTAGC,-0.0766 ± 0.14
21,GGTGGTAA,0.0953 ± 0.084
22,ATAACACA,0.186 ± 0.067

row,Sequence,PBM 8-mer E-score
1,CACACGCG,0.258 ± 0.038
2,CCCTTGTA,0.0442 ± 0.13
3,ATCGGCAA,-0.18 ± 0.089
4,AACGTTGA,0.212 ± 0.038
5,ACTTGATC,-0.00466 ± 0.064
6,AACCACGC,-0.0767 ± 0.24
7,AACAACAT,0.168 ± 0.037
8,ACCACATA,0.0727 ± 0.0036
9,CGCACTCA,-0.0736 ± 0.0069
10,TGGCAAAA,-0.0471 ± 0.026
11,CACTAGGG,-0.0807 ± 0.033
12,AAACAAAT,0.284 ± 0.031
13,CTGTGTTA,0.0692 ± 0.087
14,CCAGGAAC,-0.286 ± 0.11
15,ATTACAGC,-0.00666 ± 0.05
16,CTCAGAGC,-0.28 ± 0.041
17,CCATAATA,0.213 ± 0.05
18,CTCGTACA,0.041 ± 0.08
19,ATACAAAT,0.273 ± 0.038
20,AAAGTATT,0.221 ± 0.0025
21,AAAAACCA,0.244 ± 0.0092
22,ACGTGTAT,0.386 ± 0.031

row,Sequence,PBM 8-mer E-score
1,CTAAGTGC,-0.0257 ± 0.067
2,GGGGTACC,-0.196 ± 0.038
3,AAGTCCCA,0.0496 ± 0.017
4,ACATCACC,-0.0768 ± 0.063
5,AGCACCCG,-0.159 ± 0.024
6,GCATCATA,0.274 ± 0.019
7,AGTAACAT,0.289 ± 0.038
8,CCGTGTAA,-0.147 ± 0.048
9,TATGTGCA,0.175 ± 0.068
10,CCATGTAG,0.0489 ± 0.046
11,GTGAGCGA,-0.125 ± 0.059
12,CCGTGAGA,-0.189 ± 0.067
13,AAGTCACT,0.24 ± 0.12
14,ATATTGAG,0.0529 ± 0.069
15,TGCACCCA,0.0653 ± 0.034
16,ATGTGTTA,0.276 ± 0.076
17,ATCTAACA,0.0591 ± 0.057
18,AAGTATGA,0.071 ± 0.059
19,ATCCACCA,0.068 ± 0.024
20,TATATTAA,0.179 ± 0.025
